Results with a measured potency or affinity are listed apart. Activity calls are given as the source filed them. Cut-off not given; nearly all actives show IC50 up to about 0.91 µM.
These compounds were tested against Calcium-dependent protein kinase 4 (Plasmodium falciparum (isolate 3D7)) (UniProt Q8IBS5) (assay: PfCDPK4 kinase inhibitors, biochemical, TCAMS library (AID 1159588)). Details: recombinant PfCDPK4, Kinase-Glo ATP depletion luminescence.
Sequence of Calcium-dependent protein kinase 4 (Plasmodium falciparum (isolate 3D7)) (Q8IBS5 whole entry, looked up): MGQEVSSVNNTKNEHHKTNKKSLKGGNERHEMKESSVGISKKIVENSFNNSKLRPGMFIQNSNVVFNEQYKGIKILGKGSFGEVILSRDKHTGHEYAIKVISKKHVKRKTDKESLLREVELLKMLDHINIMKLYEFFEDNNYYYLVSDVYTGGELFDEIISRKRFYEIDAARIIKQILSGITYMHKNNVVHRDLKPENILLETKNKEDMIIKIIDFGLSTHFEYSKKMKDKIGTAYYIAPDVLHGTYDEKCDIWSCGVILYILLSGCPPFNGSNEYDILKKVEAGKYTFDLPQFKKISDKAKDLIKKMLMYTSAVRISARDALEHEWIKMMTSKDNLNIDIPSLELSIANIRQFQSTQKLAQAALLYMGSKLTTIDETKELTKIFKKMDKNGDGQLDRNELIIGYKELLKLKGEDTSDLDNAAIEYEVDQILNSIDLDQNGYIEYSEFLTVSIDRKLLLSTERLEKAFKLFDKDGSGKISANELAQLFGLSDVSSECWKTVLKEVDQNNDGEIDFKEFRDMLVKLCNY

Row | Compound | outcome
1 | COc1cccc2c1CCN(CCN1CCC(NC(=O)c3ccc(-c4cccc(Cl)c4Cl)cc3)CC1)C2 | inactive
2 | C=CCC1OC(=O)c2cc(OC)cc(OC)c21 (stereo not given) | inactive
3 | COCC(=O)Nc1nc2ccccc2[nH]1 | inactive
4 | COc1ccc(NC(=O)C2c3ccccc3C(=O)N(C3CCCC3)C2c2cccs2)cc1 (stereo not given) | inactive
5 | CN1C[C@@H](c2ccccc2)c2cc(O)c(CN3CCCCC3)cc2C[C@H]1Cc1ccccc1 | inactive
6 | CO/C(=C\C=C\c1cc2cc(Cl)c(Cl)cc2[nH]1)C(=O)NC1CCN(CCNc2ccccc2)CC1 | inactive
7 | CC(C)(CC1CCCCC1)NC(=O)[C@H](CC1CCCCC1)Nc1ccc(C#N)c2ccccc12 | inactive
8 | CC[C@H](NC(=O)c1ccc(NC(=O)OC(C)(C)C)cc1)C(=O)N[C@@H](CO)C(=O)NCCCCc1ccccc1 | inactive
9 | COc1ccccc1CNC(=O)c1ccc(N2CCN(c3ccncc3)CC2)cn1 | inactive
10 | CCCCCCCCCc1c(C)[nH]c2ccccc2c1=O | inactive
11 | NC(N)=NN=Cc1ccc2c(c1)Cc1ccccc1-2 | inactive
12 | CC(C)(C)c1ccc(C(=O)NC2CCC(CCN3CCc4ccc(S(C)(=O)=O)cc4CC3)CC2)cc1C(F)(F)F (stereo not given) | inactive
13 | O=C(Nc1ccc2c(c1)OCO2)c1cc(-c2cccnc2)cnc1NCc1ccc2c(c1)OCO2 | inactive
14 | COc1ccc(Nc2ccnc3cc(-c4ccccn4)ccc23)cc1OC | inactive
15 | CC(C)Cn1c(Sc2ccc(C#N)c([N+](=O)[O-])c2)nnc1-c1cccs1 | inactive
16 | Cc1cc(NC(=O)c2ccco2)ccc1OC1CCN(Cc2ccc(F)cc2)C1 (stereo not given) | inactive
17 | Cn1cncc1CNCc1ccc(-c2cccc(-c3nc4ccccc4[nH]3)c2)cc1 | inactive
18 | COc1cc(C(=O)N2CCOC(CCN3CCc4c(c5ccccc5n4C)C3)(c3ccc(Cl)c(Cl)c3)C2)cc(OC)c1OC (stereo not given) | inactive
19 | CC(C)C[C@H](NC(=O)c1cc2ccccc2s1)C(=O)N[C@H]1CCN(Cc2ccc(I)c(OCCN3CCCC3)c2)C1 | inactive
20 | O=C(Nc1cc(F)cc(F)c1)N1CCOC(CCN2CCC(c3ccccc3)CC2)(c2ccc(Cl)c(Cl)c2)C1 (stereo not given) | inactive

Row | Compound | outcome
21 | COc1ccc(-c2nc3cccnc3n2CC(=O)Nc2cc(Cl)c(Cl)cc2Cl)c(OC)c1 | inactive
22 | CCCCn1c(C(C)Oc2ccc(Cl)cc2Cl)nc2cc(S(N)(=O)=O)ccc21 (stereo not given) | inactive
23 | CC(C)N1CCN(c2ccc(OCCCN3CCN(c4cccc(Cl)c4Cl)CC3)c(C(F)(F)F)c2)CC1 | inactive
24 | COc1ccc(OC)c(Cc2cnc3nc(N)[nH]c(=O)c3c2C)c1 | inactive
25 | CCCCCCNC(=O)C1Cc2c([nH]c3ccc(C)cc23)C2(CCN(CCc3ccccc3)CC2)N1 (stereo not given) | inactive
26 | COc1cccc(NC(=O)NC2CCN(c3ccnc(Nc4cc(OC)c(OC)c(OC)c4)n3)C2)c1 (stereo not given) | inactive
27 | Fc1ccc2nc(-c3ccc(-c4ccc(CNCCc5ccncc5)cc4)s3)[nH]c2c1 | inactive
28 | CC(C)C[C@@H](NC(=O)OC(C)(C)C)C(=O)Nc1ccc(Cc2ccc(NC(=O)[C@@H](CC(C)C)NC(=O)OC(C)(C)C)cc2)cc1 | inactive
29 | COc1ccc(CNCCc2cccs2)cc1-c1ccc(S(=O)(=O)NCCN2CCCC2)s1 | inactive
30 | O=c1c(NCCCN(Cc2ccc(F)cc2)c2ccccn2)c(NCc2cccnc2)c1=O | inactive
31 | CC(C)CNCc1ccc(-c2ccc(CN(CCCN3CCN(C)CC3)C(=O)CCC3CCCC3)cc2)cc1 | inactive
32 | CC(=O)C1=NN(c2ccc(C)cc2)C(c2cccs2)N1c1ccccc1 (stereo not given) | inactive
33 | CCn1cc(-c2cc(C(=O)Nc3ccc(OC)cc3C)c3ccccc3n2)c(C)n1 | inactive
34 | O=C(c1ccc(-c2ccc(-c3nc4ccc(C(F)(F)F)cc4[nH]3)s2)cc1)N1CCCCC1CN1CCC(O)C1 (stereo not given) | inactive
35 | O=C(NCC1CCN(CCN2CCc3ccc4c(c3C2)OCO4)CC1)c1ccc(-c2ccc(C(F)(F)F)cc2)cc1 | inactive
36 | O=C(NCCCCCN1CCC(c2c[nH]c3ccccc23)CC1)c1ccc(Cl)c(Cl)c1 | inactive
37 | FC(F)(F)c1ccc2nccc(NN=CC=Cc3ccccc3)c2c1 | inactive
38 | N#Cc1ccnc(-c2ccc(CNC3CCN(CC4Cn5c(=O)ccc6ccc(F)c4c65)CC3)cc2)c1 (stereo not given) | inactive
39 | COc1cc2nc(NCc3ccc(S(N)(=O)=O)cc3)nc(Nc3ccc(Oc4ccccc4)cc3)c2cc1OC | inactive
40 | Cc1nc(N)nc(N)c1OCc1cccc2c1ccc1ccccc12 | inactive

From PubChem BioAssay
